Screening data as filed in PubChem.
The full list was thinned out, with hits kept by preference.
IDE exosite inh – displaces the probe from the exo-site of human IDE. z-score at 20 µM. 17,000 tested, 6.3% active. P14735. AID 1259349. purified IDE, FL-6b probe fluorescence polarization; stronger effect = lower value;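 active means z-score of -3 or lower, meaning strong loss of probe binding signal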;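 further: His-tagged human IDE residues 42-1019 made in E. coli with 30 nM FL-6b probe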
Hits are given with their value; ! = a repeat was not active.

Results for CCS(=O)(=O)N1CC(=O)N2[C@H](C1)[C@H](c1ccc(C#Cc3cccc(F)c3)cc1)[C@@H]2CO ?
IDE exosite inh: -5.42

What do the screens show for `O=S(=O)(c1ccccc1)N1CCCCN2[C@H](CO)[C@H](c3ccc(-c4ccccc4)cc3)[C@H]2C1`?
IDE exosite inh: inactive

How did COc1ccc(C#Cc2ccc([C@H]3[C@H](CO)N4CCCCN(Cc5ccncc5)C[C@@H]34)cc2)cc1 do in these assays?
IDE exosite inh: inactive

How did COc1ccc(C#Cc2ccc([C@@H]3[C@@H](CO)N4CCCCN(C)C[C@H]34)cc2)cc1 do in these assays?
IDE exosite inh: inactive

What do the screens show for `O=S(=O)(Cc1ccccc1)N1CCCCN2[C@H](CO)[C@H](c3ccc(-c4cncnc4)cc3)[C@H]2C1`?
IDE exosite inh: inactive

How did O=C(C[C@H]1CC[C@H](NC(=O)C2CCOCC2)[C@H](CO)O1)NCC1CCCCC1 do in these assays?
IDE exosite inh: inactive

Results for COc1ccc(-c2ccc([C@@H]3[C@@H](CO)N(C(=O)c4cccc(F)c4)[C@H]3C#N)cc2)cc1 ?
IDE exosite inh: inactive

How did O=S(=O)(c1ccccc1F)N1CCCCN2[C@H](CO)[C@H](c3ccc(-c4ccncc4)cc3)[C@H]2C1 do in these assays?
IDE exosite inh: inactive

How did O=C(C1CCOCC1)N1CC(=O)N2[C@H](C1)[C@@H](c1ccc(C#CC3CC3)cc1)[C@@H]2CO do in these assays?
IDE exosite inh: inactive

What do the screens show for `COCC(=O)N1CC(=O)N2[C@@H](CO)[C@@H](c3ccc(-c4ccccc4C)cc3)[C@@H]2C1`?
IDE exosite inh: -13

What do the screens show for `CC(C)NC(=O)N1CCCCN2[C@H](CO)[C@H](c3ccc(C#Cc4ccccc4)cc3)[C@@H]2C1`?
IDE exosite inh: -9.8

How did Cc1cccc(-c2ccc([C@H]3[C@H](CO)N4CCCCN(CCC(F)(F)F)C[C@@H]34)cc2)c1 do in these assays?
IDE exosite inh: inactive

What do the screens show for `COc1ccc(NC(=O)N2CCCCN3[C@H](CO)[C@@H](c4ccc(C5=CCCCC5)cc4)[C@H]3C2)cc1`?
IDE exosite inh: inactive

What do the screens show for `C[C@@H]1CN([C@H](C)CO)C(=O)CCCn2cc(nn2)CO[C@@H]1CN(C)C(=O)NC1CCCCC1`?
IDE exosite inh: inactive

What do the screens show for `OC[C@@H]1[C@@H](c2ccc(C#CC3(O)CCCC3)cc2)[C@@H]2CN(Cc3ccncc3)CCCCN12`?
IDE exosite inh: inactive

Results for COc1ccc(-c2ccc([C@@H]3[C@@H](CO)N4C(=O)CN(C(=O)c5ccc6c(c5)OCO6)C[C@H]34)cc2)cc1 ?
IDE exosite inh: inactive

Results for CS(=O)(=O)N1CCCCN2[C@H](CO)[C@@H](c3ccc(C#Cc4ccccn4)cc3)[C@H]2C1 ?
IDE exosite inh: inactive

Results for COc1ccc(-c2ccc([C@H]3[C@@H](C#N)N(C(=O)NC4CCCCC4)[C@H]3CO)cc2)cc1 ?
IDE exosite inh: inactive

Results for COc1ccc(-c2ccc([C@@H]3[C@H](CO)N4CCCCN(C(=O)NC(C)C)C[C@@H]34)cc2)cc1 ?
IDE exosite inh: -5.6

How did COCC(=O)N1CCCCN2[C@H](CO)[C@@H](c3ccc(C#Cc4ccc(OC)cc4)cc3)[C@H]2C1 do in these assays?
IDE exosite inh: inactive

Results for CC(C)NC(=O)N1CCCCN2[C@H](CO)[C@@H](c3ccc(C#Cc4ccccc4F)cc3)[C@@H]2C1 ?
IDE exosite inh: inactive

How did COc1cccc(-c2ccc([C@@H]3[C@H]4CN(C(=O)c5ccc(F)cc5)CCCCN4[C@H]3CO)cc2)c1 do in these assays?
IDE exosite inh: inactive

How did O=C(c1cccc(F)c1)N1CCCCN2[C@H](CO)[C@H](c3ccc(-c4cccnc4)cc3)[C@@H]2C1 do in these assays?
IDE exosite inh: inactive

What do the screens show for `CC(=O)N1CCCCN2[C@H](CO)[C@H](c3ccc(C#Cc4ccccc4F)cc3)[C@@H]2C1`?
IDE exosite inh: -4.9

What do the screens show for `O=C(O)C[C@@H]1C=C[C@H](NC(=O)Nc2cc(F)ccc2F)[C@H](CO)O1`?
IDE exosite inh: inactive

Results for OC[C@@H]1[C@H](c2ccc(-c3ccc(F)cc3)cc2)[C@@H]2CN(CCC(F)(F)F)CCCCN12 ?
IDE exosite inh: inactive

What do the screens show for `CCCC#Cc1ccc([C@H]2[C@H]3CN(Cc4ccncc4)CCCCN3[C@H]2CO)cc1`?
IDE exosite inh: inactive

Results for OC[C@@H]1[C@H](c2ccc(C#Cc3ccccc3)cc2)[C@@H]2CN(CC3CCOCC3)CCCCN12 ?
IDE exosite inh: -3.88

Results for COc1ccc(-c2ccc([C@@H]3[C@@H](CO)N4C(=O)CN(Cc5ccccc5)C[C@H]34)cc2)cc1 ?
IDE exosite inh: inactive

Results for O=C(Nc1cccc(F)c1)N1CC(=O)N2[C@H](C1)[C@@H](c1ccc(-c3ccccc3)cc1)[C@@H]2CO ?
IDE exosite inh: inactive

What do the screens show for `O=C(C[C@H]1C[C@@H]2c3cc(NC(=O)Nc4ccccc4F)ccc3O[C@@H]2[C@@H](CO)O1)NCc1ccccn1`?
IDE exosite inh: inactive
